This excerpt belongs to a sample that is enriched for hits.
IL1B secr inh – blocks inflammasome-driven IL-1 beta release; THP-1 LPS/ATP IL-1B secretion, AlphaLISA, 16 h; hits give low values; activity change, % at 57.5 µM; 4.7% of 360,000 active; in the data active means activity change below about -50%; inconclusive means mostly about -30% to -49%
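Secreted IL-1B measured by AlphaLISA bead assay after 16 h compound exposure of THP-1 cells; compounds (final up to 57.5 uM) added 1 h before LPS (250 ng/mL) and ATP (1.25 mM) stimulation; lower signal means less secretion.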
TDP1 cell noCPT – qHTS for Inhibitors of human tyrosyl-DNA phosphodiesterase 1 (TDP1): qHTS in cells in absence of CPT; DT40 Tdp1-/- hTDP1 cells, no CPT, ATP luminescence, 48 h; 15% of 420,000 active; Potency, µM (top dose mostly 46.2 µM), for the others: top-dose activity change, negative = growth inhibition, most hits filed as inhibitors; further: potency means the concentration at half of the fitted maximal effect; nearly all actives have a fitted effect of over 55% in size
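Chicken DT40 Tdp1-/- cells complemented with human TDP1, screened without camptothecin (DMSO vehicle only), 400 cells/well. Compounds pin-transferred, cells incubated at 37 °C for at least 48 hr. Growth read as ATP-dependent luminescence (CellTiter-Glo, 30 min at RT).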
DT40 TDP1 CPT – DT40-hTDP1 cell growth loss with CPT. Potency, µM (top dose mostly 46.2 µM), for inactives: at the highest dose activity change, negative = growth inhibition, most hits filed as inhibitors. 12% of 420,000 active. chicken DT40 Tdp1-/-;hTDP1 cells + 20 nM CPT, ATP luminescence, 48 h; further: potency means the concentration at half of the fitted maximal effect; nearly all actives have a fitted effect of over 55% in size
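Chicken DT40 Tdp1-/- cells stably complemented with human TDP1 were seeded at 400 cells/well in medium containing 20 nM camptothecin, exposed to pin-transferred compounds, and grown at 37 °C for at least 48 hr. Viability was read as ATP luminescence.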
ALOX12 inh – blocks human arachidonate 12S-lipoxygenase; 1.1% of 580,000 active; purified 12hLO, xylenol orange hydroperoxide absorbance; Potency, µM (series often up to 108 µM), inactives show at the top dose activity change, negative = inhibition, hits mostly inhibitors; further: potency means the concentration at half of the fitted maximal effect
Target sequence (P18054 whole entry, looked up): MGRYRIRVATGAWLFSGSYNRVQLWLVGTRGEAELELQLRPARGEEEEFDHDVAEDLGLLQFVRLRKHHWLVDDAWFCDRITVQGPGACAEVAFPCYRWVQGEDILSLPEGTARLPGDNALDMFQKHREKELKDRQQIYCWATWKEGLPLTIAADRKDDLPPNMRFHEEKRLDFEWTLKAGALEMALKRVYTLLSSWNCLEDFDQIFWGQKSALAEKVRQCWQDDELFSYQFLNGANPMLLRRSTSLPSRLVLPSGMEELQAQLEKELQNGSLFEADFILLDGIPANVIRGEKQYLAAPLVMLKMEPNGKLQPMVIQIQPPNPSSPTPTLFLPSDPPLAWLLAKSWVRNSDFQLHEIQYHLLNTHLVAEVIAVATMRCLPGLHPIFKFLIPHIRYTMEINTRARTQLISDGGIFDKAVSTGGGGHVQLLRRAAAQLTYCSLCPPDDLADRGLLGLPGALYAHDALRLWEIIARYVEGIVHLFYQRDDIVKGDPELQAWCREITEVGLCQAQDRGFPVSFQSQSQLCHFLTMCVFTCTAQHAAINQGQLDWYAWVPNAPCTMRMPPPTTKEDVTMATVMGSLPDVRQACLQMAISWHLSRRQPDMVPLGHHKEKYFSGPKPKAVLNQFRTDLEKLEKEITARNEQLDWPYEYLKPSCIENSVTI
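Purified human 12hLO (150 nM final) in 25 mM Hepes, 0.01% Triton X-100, pH 7.0 was preincubated 15 min at room temperature with compound. Then 40 uM arachidonic acid was added, 30 min. Hydroperoxide was read by Fe-XO absorbance ratio 573/405 nm.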
HT1080 IDH1KD tx – HT-1080 IDH1 knockdown cell toxicity (counter line) | HT-1080 IDH1 knockdown viability, ATP luminescence, 48 h | Potency, µM (series often up to 46.1 µM), inactives show at the highest dose activity, negative = toxicity, most hits filed as cytotoxic | 2% of 360,000 active | AID 686971;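 further: potency means the concentration at half of the fitted maximal effect; 0% = DMSO wells and -100% = cell-free medium wells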
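HT-1080-IDH1KD cells (IDH1 knocked down), 750/well in RPMI with 5% FBS, treated with compound 48 h at 37 degrees C. Viability by CellTiter-Glo luminescence, normalised to DMSO and no-cell wells; concentration-response curves classed.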
HT1080NT lethal – kills 2HG-producing HT-1080-NT fibrosarcoma cells. HT-1080-NT fibrosarcoma viability, CellTiter-Glo ATP luminescence, 48 h. Potency, µM (highest dose often 46.1 µM), for inactives: at the highest dose activity, negative = less viability, usual class: cytotoxic. 1.6% of 360,000 active. AID 686970;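 further: NT is the 2HG producing partner of a matched IDH1 knockdown line; potency means the concentration at half of the fitted maximal effect; 0% = DMSO-treated cells and -100% = media-only wells without cells; nearly all actives have a fitted effect of over 55% in size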
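Compounds were tested in concentration-response format on HT-1080-NT cells for 48 hours at 37 degrees C. Cell viability came from CellTiter-Glo luminescence; curves were classified by r2, response magnitude and activity.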
Numbers without * were called inactive; ? = inconclusive; . = no result shown; [ ] = dose if it differs, or a comment. Unless noted, the call rests on the fitted dose curve; in most records, active means well fitted curve in the direction sought with a large enough effect; inconclusive means small, poorly fitted or top-dose-only effect, or another doubt; inactive means no such curve, though single readings can be large; an effect the other way counts as inactive or inconclusive. Unless noted, on the % scale 0 is the no-effect control and ±100 the full control effect.

SMILES | IL1B secr inh | TDP1 cell noCPT | DT40 TDP1 CPT | ALOX12 inh | HT1080 IDH1KD tx | HT1080NT lethal
CC(C)C(O)(C(=O)NNc1ccccc1)C(C)C | -5 | -12% | 1% | 96% | 11% | 14%
O=C(C[n+]1cccc(NC(=O)c2ccccc2)c1)c1ccccc1 | 18 | ? | -1% | -3% | 0% | -1%
COc1ccc(NC(=O)C(Cc2ccccc2)n2cccc2)cc1OC (centres undefined) | -12 | 21µM* | 8.2µM* | -1% | -8% | -8%
CC(C)C[C@@H]1N[C@H](C(=O)NCCN(C)C)Cc2cn(Cc3ccncc3)c3cccc1c23 | . | . | . | 76%[176 µM] | . | .
Cc1ccc(Cl)cc1NC(=O)C[n+]1ccc(Cc2ccc([N+](=O)[O-])cc2)cc1 | -82* | 5.2µM* | 5.8µM* | ? | -15% | ?
Oc1cccc(CN2CCCC23CCN(c2ccc(C(F)(F)F)cn2)CC3)c1 | . | . | . | 2% | . | .
Cc1ccc2[nH]c(=O)c(CN(c3cccc(C)c3C)S(=O)(=O)c3ccccc3)cc2c1 | 5 | 5.8µM* | 16µM* | . | ? | 22%
O=c1c(Cl)c(Cl)cnn1Cc1nnc(-c2ccc(Cl)cc2)o1 | -101* | 0.92µM* | 0.82µM* | -15% | 8.2µM* | 16µM*
CCCCCCNC(=O)C(C#N)c1nc2ccccc2nc1N1CCN(C(=O)OCC)CC1 (centres undefined) | . | . | . | 18% | . | .
CCn1c(=O)c2cc(C(=O)NCCc3cc(OC)ccc3OC)sc2c2ccccc21 | . | 8.2µM* | -3% | -9% | . | .
CC(=O)Nc1ccc(NC(=O)c2cc([N+](=O)[O-])cc([N+](=O)[O-])c2)cc1 | 41 | -29% | ? | 0% | -2% | -5%
COCCCNC(=O)/C(C#N)=C/c1c(N2CCN(c3cccc(Cl)c3)CC2)nc2c(C)cccn2c1=O | -66* | ? | ? | 4% | 1% | 3%
COc1ccccc1OCC(=O)NCC1(N2CCOCC2)CCCCC1 | . | -56% | ? | 3% | . | .
CCOC(=O)C1=C(C)OC(N)=C(C#N)C1c1cccc(C)c1 (centres undefined) | 5 | -1% | 0% | ? | 2% | 2%
COc1cccc(C=Nc2cc(C)cc(C)c2)c1O | -17 | -2% | -1% | -16% | 15% | 7%
CCc1nncn1C1CCN(S(=O)(=O)c2cccc(OC)c2)CC1 | . | . | . | 79µM* | . | .
CNC(=O)CSc1cc(-c2ccccc2)c2ccc(OC)cc2n1 | . | . | . | 0% | . | .
O=C(Nc1ccc(NC(=S)NC(=O)c2ccccc2Cl)cc1)c1cccc(Cl)c1 | -20 | 16µM* | 18µM* | 0% | ? | -23%
COC(=O)C1=C(C)N=C2SC=C(CC(=O)Nc3ccc(C)cc3)N2C1c1cccc(OC)c1 (centres undefined) | . | . | . | 44% | . | .
COc1ccc(N2CCN(Cc3nc(-c4ccc(C)cc4)no3)CC2)cc1 | . | 23µM* | ? | -29% | . | .
Cc1ccc(C(=O)NCCc2ccc(S(=O)(=O)N3CCCC3)cc2)cc1 | 0 | -27% | -11% | -3% | -14% | 10%
CC(C)CNC(=O)c1cccc(NC(=O)c2ccc(Cl)c([N+](=O)[O-])c2)c1 | -112* | 21µM* | 21µM* | 0% | 0% | -3%
Cn1c(=O)oc2cc(S(=O)(=O)N3CCC(C(=O)N4CCN(c5cccc(Cl)c5)CC4)CC3)ccc21 | . | 1.5µM* | 4.1µM* | -16% | . | .
O=C(Cc1cccs1)NC1CCCc2c1[nH]c1c(Cl)cccc21 (centres undefined) | . | . | . | 3% | . | .
COc1ccc(-c2noc(CSc3nnc(-c4ccncc4)n3-c3ccc(C)cc3)n2)cc1 | . | ? | ? | 2% | . | .
Cc1ccc(CN2CCC(CNc3ncnc4onc(-c5ccc(Cl)cc5)c34)CC2)cc1 | . | 16µM* | 18µM* | 4% | . | .

Screens (PubChem)
